# In PMC4336329 (PLoS ONE, 2015):
# In all, about 310,000 compounds went through this assay and about 14,000 (4.5%) showed an effect of 50% or more. Effects have a minus sign here. The sample as a whole holds a higher share of strong results than the screen did.
# Biological target: human ether-à-go-go-related gene (hERG) potassium channel (human, UniProt Q12809)
# Assay: primary screen, population patch clamp on CHO cells stably expressing hERG; higher = less effect of the substance
# 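Also: peak tail current of the secondary pulse compared with the same well before compound.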
# Chain of human ether-à-go-go-related gene (hERG) potassium channel (Q12809 whole entry, looked up): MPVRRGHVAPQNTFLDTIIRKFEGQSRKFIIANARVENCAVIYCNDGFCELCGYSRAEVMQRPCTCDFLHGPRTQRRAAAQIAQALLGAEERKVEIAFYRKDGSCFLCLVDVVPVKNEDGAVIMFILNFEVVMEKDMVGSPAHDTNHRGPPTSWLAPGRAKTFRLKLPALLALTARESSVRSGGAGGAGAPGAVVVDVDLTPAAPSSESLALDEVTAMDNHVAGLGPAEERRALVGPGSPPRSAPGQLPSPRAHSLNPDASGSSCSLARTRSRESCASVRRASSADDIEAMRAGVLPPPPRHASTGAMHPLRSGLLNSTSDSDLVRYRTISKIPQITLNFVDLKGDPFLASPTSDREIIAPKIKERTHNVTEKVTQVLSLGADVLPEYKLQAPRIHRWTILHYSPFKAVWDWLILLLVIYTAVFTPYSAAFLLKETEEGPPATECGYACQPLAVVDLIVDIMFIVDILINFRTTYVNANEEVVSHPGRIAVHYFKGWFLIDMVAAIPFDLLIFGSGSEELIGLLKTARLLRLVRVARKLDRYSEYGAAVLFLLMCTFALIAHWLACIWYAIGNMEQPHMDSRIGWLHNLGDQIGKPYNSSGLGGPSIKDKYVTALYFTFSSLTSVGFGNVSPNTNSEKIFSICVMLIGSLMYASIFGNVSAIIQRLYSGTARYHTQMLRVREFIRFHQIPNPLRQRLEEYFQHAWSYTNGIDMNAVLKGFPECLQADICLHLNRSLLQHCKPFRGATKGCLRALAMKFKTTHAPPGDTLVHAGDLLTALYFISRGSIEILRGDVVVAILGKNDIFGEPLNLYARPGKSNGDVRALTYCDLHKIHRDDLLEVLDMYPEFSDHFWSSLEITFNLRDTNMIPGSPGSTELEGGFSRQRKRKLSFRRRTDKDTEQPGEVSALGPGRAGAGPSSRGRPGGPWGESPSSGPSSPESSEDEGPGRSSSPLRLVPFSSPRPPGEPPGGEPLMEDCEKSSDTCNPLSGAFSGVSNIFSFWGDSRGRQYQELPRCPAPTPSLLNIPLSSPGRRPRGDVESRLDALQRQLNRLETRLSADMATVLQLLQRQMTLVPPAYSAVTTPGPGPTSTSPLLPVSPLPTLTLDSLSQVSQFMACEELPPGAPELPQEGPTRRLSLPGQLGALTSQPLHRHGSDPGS
row,Compound,"hERG current change (%, negative = inhibition) at 10uM"
1,CCOC(=O)N1CCN(Cc2nc3cc(NC(=O)C(C)C)ccc3n2CC)CC1,14.3%
2,COc1cccc(NC(=O)CN(C)C(=O)CSCc2nc3scc(-c4cccs4)c3c(=O)[nH]2)c1,-16.2%
3,CCN1C(=O)c2ccccc2Sc2ccc(C(=O)NCCCN(CC(C)C)CC(C)C)cc21,-64.3%
4,CCOC(=O)Nc1nnc(Cc2ccc(Cl)c(Cl)c2)s1,5.09%
5,COc1cccc(/C=N/NC(=O)CC2C(=O)NN=C2C)c1OC (stereo not drawn),2.5%
6,CN(C(=O)C1CCN(S(=O)(=O)c2cccs2)CC1)c1ccccc1,-16.9%
7,O=C1c2cccc3c(N4CCCCC4)ccc(c23)C(=O)N1c1cccc(O)c1,32.6%
8,O=C(c1ccc(N2CCCS2(=O)=O)cc1)N1CCN(c2ccc(F)cc2)CC1,-28.9%
9,CCC(C)NC(=S)N1CCN(C(c2ccccc2)c2ccccc2)CC1 (stereo not drawn),-59.6%
10,CCCCOc1ccc(C(=O)NCC(=O)N2CCN(C(=O)c3ccco3)CC2)cc1,-57.4%
11,COc1ccc(CNC(C)C2COc3ccccc3O2)c(OC)c1.O=C(O)C(=O)O (stereo not drawn),-63.2%
12,CCOC(=O)c1c(CN2CCN(CC#N)CC2)n(C)c2cc(Br)c(OC)cc12,10.9%
13,O=C(Nc1cc(S(=O)(=O)N2CCOCC2)ccc1N1CCOCC1)C1CCCO1 (stereo not drawn),-3.99%
14,CC(C)c1ccc(N(C(=O)c2ccco2)C(C(=O)NC2CCCC2)c2cccnc2)cc1 (stereo not drawn),-25.3%
15,Cc1ccc(SCC(=O)Nc2ccc(N3CCN(C)CC3)c(F)c2)cc1,-64.4%
16,Cn1cccc1-c1nc2ccc(NC(=O)c3cccs3)cc2[nH]1,-53.3%
17,O=C(CSc1nnc(-c2cccnc2)n1Cc1ccco1)c1ccc2ccccc2c1,-45.6%
18,CSc1ccc(/C=C(\NC(=O)c2ccco2)C(=O)N2CCCCC2)cc1,-29.6%
19,CCOC(=O)c1sc(NC(=O)c2ccc3nc[nH]c3c2)nc1C,8.25%
20,CCOC(=O)c1[nH]c2ccc(Br)cc2c1NC(=O)CCN1CCC(C)CC1,-69.1%
21,Nc1nc(CN2CCN(C(c3ccccc3)c3ccccc3)CC2)nc(Nc2ccccc2)n1,-18.4%
22,CCNC(=O)NC(=O)C(C)N1C(=O)NC(c2ccccc2)(c2ccccc2)C1=O (stereo not drawn),-43.6%

row,Compound,"hERG current change (%, negative = inhibition) at 10uM"
1,Cc1cc(C)cc(NC(=O)COC(=O)Cn2cnc3c2c(=O)n(C)c(=O)n3C)c1,-41.1%
2,Cc1csc(N)n1,7.04%
3,O=C(O)COCC(=O)N1CCc2c([nH]c3ccccc23)C1C(F)(F)F (stereo not drawn),2.14%
4,COc1ccc(S(=O)(=O)N2CCC(CN3C(=O)c4cccc5cccc(c45)C3=O)CC2)cc1,7.22%
5,Cc1cc(NC(=O)C(Cl)c2ccccc2)no1 (stereo not drawn),-0.0237%
6,C#CCOc1ccccc1CNC1CCN(Cc2ccccc2)CC1.O=C(O)C(=O)O,-29.3%
7,COc1ccc(S(=O)(=O)N2CCN(CCC(=O)Nc3ccc(F)cc3)CC2)cc1,-18.9%
8,Cn1c(C(=O)NCCC2=CCCCC2)cc2c(=O)n3ccccc3nc21,19.7%
9,O=C(NC1CCCc2ccccc21)c1cn2ccccc2n1 (stereo not drawn),-25.5%
10,CCCN(CCC)CCCNC(=O)c1cn(C)c2ccc(S(=O)(=O)N(C)C3CCCCC3)cc2c1=O,-73.7%
11,CCOC(=O)C(C)On1c(SC(C)C(=O)OCC)nc2ccccc2c1=O (stereo not drawn),-53.5%
12,CCCN1CCC(N(C)CCc2ccc(OC)c(OC)c2)CC1,-11.4%
13,O=C(NCC(c1ccco1)N1CCc2ccccc21)c1c(F)cccc1F (stereo not drawn),-7.53%
14,CCC(=O)Nc1ccc(C(=O)Nc2cccnc2)cc1,-0.52%
15,CC(C1CCN(Cc2cn(C)nc2-c2cccc(Cl)c2)CC1)N1CCOCC1 (stereo not drawn),-26.9%
16,COc1cccc(-n2c(C)c3c(OC)cccc(=O)c3c2C)c1,-11.8%
17,O=S(=O)(N1CCCCC1)N1CCN(CC(O)COc2ccc3cc(Br)ccc3c2)CC1 (stereo not drawn),7.33%
18,Cc1cc(C)cc(NC(=O)Cn2nnc(C(=O)NCc3ccco3)c2N)c1,6.01%
19,N#C/C(=N\Nc1ccc([N+](=O)[O-])cc1)C(=N)N1CCOCC1,-54.2%
20,COc1ccc(NS(=O)(=O)c2ccc(N3CCOCC3)c(NC(=O)c3ccco3)c2)cc1,30.3%
21,COc1ccc(CC(=O)N/N=C/c2ccc(C)s2)cc1,11%
22,Cc1ccc(OCCCNCCO)c(Br)c1.O=C(O)C(=O)O,-10.5%

row,Compound,"hERG current change (%, negative = inhibition) at 10uM"
1,CCOc1ccc(C(=O)Nc2nnc(SCC(=O)NCC3CCCO3)s2)cc1OCC (stereo not drawn),9.52%
2,CCCCC1=CC2=CC(=O)C(C)(OC(=O)CC)C(=O)C2=CN1c1ccccc1 (stereo not drawn),1.5%
3,CN1CCN(c2ccc3c(c2)S(=O)(=O)c2ccccc2C3=O)CC1,-23.4%
4,O=C(COC(=O)C1CCN(S(=O)(=O)c2cccs2)CC1)NCc1ccc(F)cc1,-49.7%
5,O=C(CCCN1C(=O)/C(=C/c2ccccc2Cl)SC1=S)NNC(=O)c1ccncc1,2.34%
6,CC[C@@H]1CC=C[C@H]2[C@H]1C(=O)N(Cc1ccccc1)[C@H]2c1ccc(OC)c(Cl)c1,10.6%
7,Cc1ccc2c(CN3CCN(S(=O)(=O)/C=C/c4ccccc4)CC3)cc(=O)oc2c1,-72.4%
8,CCOC(=O)c1ccc(/[N+]([O-])=C/c2ccccc2)cc1,0.217%
9,COc1ccc([C@@H]2C[C@@H](c3ccccc3)Oc3c(C)ccc(C(C)C)c32)cc1,13.3%
10,COc1ccccc1-n1c(SCC(=O)NCC2CCCO2)nc2c([nH]c3ccccc32)c1=O (stereo not drawn),9.22%
11,COc1ccc(CCC(=O)N2CCN(c3ccccc3)CC2)cc1OC,14%
12,O=C(Nc1ccc(F)cc1F)N1CCN(C/C=C/c2ccccc2)CC1,-39.9%
13,Oc1ccc(Cc2ncc(C(F)(F)F)cc2Cl)cc1,-15.4%
14,CCC(=O)N1CCC2(CC1)Oc1ccc(Cl)cc1C(=O)C21CC(c2cccnc2)=NO1 (stereo not drawn),-15.1%
15,CCC1(CC)NC(=O)N(CC(=O)N2CCN(S(=O)(=O)c3cccc(F)c3)CC2)C1=O,7.12%
16,Br.CCn1c(=N)n(CC(=O)c2cccc([N+](=O)[O-])c2)c2ccccc21,12.1%
17,CCN(CCCNC(=O)C1CCC(=O)N1Cc1ccc(F)cc1)c1cccc(C)c1 (stereo not drawn),-18.3%
18,NC(=S)N/N=C/c1c[nH]c2ccc(OCc3ccccc3)cc12,6.65%
19,CCOc1ccccc1N1CC(C(=O)NNC(=O)c2cc(OC)c(OC)c(OC)c2)CC1=O (stereo not drawn),9%
20,CCOc1ccc(S(=O)(=O)Nc2cccc(C(=O)NCC3(N4CCCCC4)CCCCC3)c2)cc1,-71.6%
21,Cc1ccc(C)c(C(=O)Nc2cc(C)nn2-c2nc(C)cc(C)n2)c1,3.98%
22,C/C(CC(=O)Nc1cccc2c1CCCC2)=N\NC(=O)c1cccc2ccccc12,-7.31%

row,Compound,"hERG current change (%, negative = inhibition) at 10uM"
1,Cc1nc2ccccn2c1C(=O)NNC(=O)Nc1cccc(C(F)(F)F)c1,-11%
2,COc1ccccc1/C=C/CN1CCCC(CO)(Cc2cccc(Cl)c2)C1 (stereo not drawn),-69.6%
3,O=C(CN1CCN(S(=O)(=O)c2ccccc2C(F)(F)F)CC1)NCc1cccs1,-68.1%
4,COC(=O)c1ccc(CSc2nc3c(cnn3-c3ccc(F)cc3)c(=O)[nH]2)o1,13.1%
5,COc1ccc(Cl)cc1N/C(N)=N/c1nc(C)cc(C)n1,-84.2%
6,COC(=O)[C@@]1(Cc2ccc(OC)cc2)[C@H]2c3cc(C(=O)N4CCCC4)n(Cc4c(CO)[nH]cc(C)c4=O)c3C[C@H]2CN1C(=O)c1ccccc1,3.94%
7,CC(C)N1C(=O)CCC1C(=O)N1CCC(Cc2ccccc2)CC1 (stereo not drawn),-25.3%
8,Cn1c(=O)c([N+](=O)[O-])c(NCC2CCCO2)c2ccccc21 (stereo not drawn),0.511%
9,CC(CN1CCCCC1)NC(=O)c1cc(-c2ccccn2)nc2ccc(Cl)cc12 (stereo not drawn),-21.8%
10,Clc1cccc(CN2CCc3c([nH]c4ccccc34)C2)c1Cl,-8.21%
11,CCOC(=O)c1ccc([N+](=O)[O-])cc1NC(C)=O,3.85%
12,FC(F)(F)c1cc(-c2cccs2)nc(-n2cc(Cl)cn2)n1,0.253%
13,Cc1nonc1OCCCNc1ccc([N+](=O)[O-])cc1Cl,9.59%
14,CCOc1nc(Nc2ccc([N+](=O)[O-])cc2)nc(NC(C)(C)C)n1,12.2%
15,CCC(=O)Nc1ccc(NC(=O)c2cccc3c(Br)cccc23)cc1,3.96%
16,COCCC(=O)N1CCC(n2nccc2NC(=O)CCc2ccccc2)CC1,14.2%
17,Cc1ccc(S(=O)(=O)N(Cc2cc3ccccc3[nH]c2=O)CC2CCCO2)cc1 (stereo not drawn),10.5%
18,CSc1cccc(N2CC(C(=O)NCCC3=CCCCC3)CC2=O)c1 (stereo not drawn),14.1%
19,CCCOP(=O)(c1ccc(N(C)C)cc1)C(O)c1ccc(N(C)C)cc1 (stereo not drawn),12.8%
20,COCC(C)n1c(SCc2ccc(C(=O)OC)o2)nc2ccccc2c1=O (stereo not drawn),-8.61%
21,CC(=O)c1ccc(Nc2cc(C)nc3ccccc23)cc1,-31.3%
